# PubChem BioAssay (NCATS)
# Results filed as inconclusive are left out. A call without a number means that no potency is given here. Unmarked numbers belong to inactive results. Calls of active or inactive are those of the source. The call rests on the fitted dose curve; in most records, active means well fitted curve in the direction sought with a large enough effect; inconclusive means small, poorly fitted or top-dose-only effect, or another doubt; inactive means no such curve, though single readings can be large; an effect the other way counts as inactive or inconclusive.
# Legend:
# [1] = molecular target: Cellular tumor antigen p53 (Homo sapiens) (UniProt P04637); assay: Primary qHTS for small molecule compounds that upregulate eGFP-tagged delta133p53alpha (in N-terminal) cells. (AID 2060322); settings: NCI-H358 eGFP-delta133p53alpha fluorescence, 24 h; activation: hits give high values; further: nearly all actives have a fitted effect of over 75% in size; further: potency means the concentration at half of the fitted maximal effect; on activation: series mostly up to about 56 µM
# Sequence of Cellular tumor antigen p53 (Homo sapiens) (P04637 whole entry, looked up): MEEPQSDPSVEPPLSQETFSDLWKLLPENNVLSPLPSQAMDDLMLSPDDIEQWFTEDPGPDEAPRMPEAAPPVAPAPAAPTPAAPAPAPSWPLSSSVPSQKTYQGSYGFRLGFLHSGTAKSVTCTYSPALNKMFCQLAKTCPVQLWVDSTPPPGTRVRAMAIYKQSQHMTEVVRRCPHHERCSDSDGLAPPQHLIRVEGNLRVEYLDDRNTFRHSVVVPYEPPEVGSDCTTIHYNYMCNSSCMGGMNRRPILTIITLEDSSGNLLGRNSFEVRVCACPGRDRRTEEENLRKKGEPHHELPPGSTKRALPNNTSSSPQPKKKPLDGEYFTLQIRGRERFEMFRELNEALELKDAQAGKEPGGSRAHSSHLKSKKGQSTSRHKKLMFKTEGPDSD
# Outline: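 NCI-H358 cells pre-induced 24 h with 10 ng/ml doxycycline to express N-terminal eGFP-delta133p53alpha, then dosed 24 h at 37C without doxycycline; fixed, Hoechst-stained, GFP intensity by laser scanning cytometry, normalized to DMSO (0%) and 57.5 uM 5-azacytidine (100%).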
# [2] = molecular target: Aldehyde dehydrogenase, mitochondrial (Homo sapiens) (UniProt P05091); assay: qHTS for Inhibitors of the Aldehyde Dehydrogenase Family (ALDH2) Primary screen (AID 2061308); further: nearly all actives have a fitted effect of over 55% in size
# [3] = molecular target: Retinaldehyde dehydrogenase 3 (Homo sapiens) (UniProt P47895); assay: qHTS for Inhibitors of the Aldehyde Dehydrogenase Family (ALDH1A3) Primary screen (AID 2061315)
# [4] = molecular target: Retinal dehydrogenase 2 (Homo sapiens) (UniProt O94788); assay: qHTS for Inhibitors of the Aldehyde Dehydrogenase Family (ALDH1A2) Confirmation screens (AID 2061314); further: nearly all actives have a fitted effect of over 65% in size; further: potency means the concentration at half of the fitted maximal effect
# [5] = molecular target: Aldehyde dehydrogenase 1A1 (Homo sapiens) (UniProt P00352); assay: qHTS for Inhibitors of the Aldehyde Dehydrogenase Family (ALDH1A1) Confirmatory screens (AID 2061316); further: nearly all actives have a fitted effect of over 65% in size
structure (smiles),measurement,setting,value
C[C@@H]1O[C@@H](O[C@@H]2[C@@H](O[C@@H]3O[C@@H](C)[C@H](O[C@@H]4OC[C@H](O)[C@H](O[C@@H]5OC[C@@H](O)[C@H](O)[C@H]5O)[C@H]4O)[C@@H](O[C@@H]4OC[C@](O)(CO)[C@H]4O)[C@H]3O)[C@H](OC(=O)[C@]34CCC(C)(C)C[C@H]3C3=CCC5[C@@]6(C)C[C@H](O)[C@H](O[C@@H]7O[C@H](CO[C@@H]8OC[C@H](O)[C@H](O)[C@H]8O)[C@@H](O)[C@H](O)[C@H]7O)C(C)(C)C6CC[C@@]5(C)[C@]3(C)C[C@H]4O)OC[C@H]2O)[C@H](O)[C@H](O)[C@H]1O (stereo not given in full),activation,[1],-8.4%
same,"activity change, negative = inhibition",[2],17% [at 11.2 µM]
same,"activity change, negative = inhibition",[3],8.86% [at 11.2 µM]
COC(=O)Cc1cc2c(c([N+](=O)[O-])c1)N(C(=O)CC[C@H](N)C(=O)O)CC2,activation,[1],-7.67%
same,Potency,[2],inactive
same,Potency,[4],inactive
same,Potency,[3],inactive
C[C@H](O)C(O)(C(=O)OCc1ccccc1NC(=O)CCC(N)C(=O)O)[C@H](C)O (stereo not given in full),activation,[1],-24.4%
same,Potency,[2],inactive
same,Potency,[3],inactive
CC1(C)C2CCC1(C)C(OC(=O)C(O)(CC(=O)O)CC(=O)O)C2 (stereo not given),activation,[1],-24.4%
same,Potency,[2],inactive
same,Potency,[4],inactive
same,Potency,[3],inactive
same,Potency,[5],inactive
COc1c(OC2OC(CO)C(O)C(O)C2O)ccc(O)c1C(=O)OCc1ccccc1O[C@@H]1O[C@H](CO)[C@@H](O)[C@H](O)[C@H]1O (stereo not given in full),activation,[1],3.82%
same,Potency,[2],inactive
same,Potency,[3],inactive
CCc1cccc(CC)c1-n1c(C=C(C)C)c(C(=O)N2CCNCC2)cc(-c2nc(-c3ccc(C(F)(F)F)cc3)cs2)c1=O,activation,[1],26.3%
same,Potency,[2],inactive
same,Potency,[3],inactive
C/C1=C\CC[C@H](C)CCO[C@@H]2O[C@H](CO[C@@H]3OC[C@](O)(COC1=O)[C@H]3O)[C@@H](O)[C@H](O)[C@H]2O,activation,[1],18.8%
same,Potency,[2],inactive
same,Potency,[3],inactive
COC(=O)C(CC1(OC(=O)C(C)C)c2ccccc2N2C(=O)C(C)(C)N(O)C21)n1cnc2ccccc2c1=O (stereo not given),activation,[1],3.05%
same,Potency,[2],inactive
same,Potency,[3],inactive
C=C1C(=O)O[C@@H]2C=C(COC(C)=O)CC/C=C(\CO)CC[C@@H]12,activation,[1],3.82%
same,Potency,[2],inactive
same,Potency,[3],inactive
COC(=O)c1ccc(OC(CO)C(O)c2ccc(O)c(OC)c2)c(OC)c1 (stereo not given),activation,[1],9.82%
same,Potency,[2],inactive
same,Potency,[4],inactive
CC(=O)O[C@H]1[C@H](OC(=O)C(C)C)[C@]2(C)OC3(CC[C@]2(C)[C@H]2CCC[C@]4(CO4)[C@]12C)COC(=O)C3 (stereo not given in full),activation,[1],1.53%
same,Potency,[2],inactive
same,Potency,[3],inactive
C/C(=C\C1CCC(C)C2CCC3(C)OC123)C(=O)O (stereo not given),activation,[1],8.04%
same,Potency,[2],inactive
same,Potency,[3],inactive
CC1(C)CC2C3=CCC4[C@@]5(C)CC[C@H](OC6OCC(O)C(OC7OC(CO)C(O)C(O)C7O)C6O)C(C)(C)C5CC[C@@]4(C)[C@]3(C)C[C@H](O)[C@@]2(CO)[C@H](OC(=O)c2ccccc2)C1 (stereo not given in full),activation,[1],19.8%
same,Potency,[2],inactive
same,Potency,[3],inactive
CC(=O)O[C@H]1[C@H](C)[C@@H](O)[C@H]2[C@@H]1C=C(C(=O)O)[C@H]1C[C@@H]3[C@H]([C@H]21)[C@H]1C(=O)O[C@@H]2CC[C@@]3(C)O[C@]1(O)[C@@H]2C,activation,[1],-11.5%
same,Potency,[2],inactive
same,Potency,[3],inactive
C=C1C(=O)O[C@@H]2[C@H]1CC(=O)[C@H](C)[C@@](O)(C(=O)/C=C/C)[C@H]2OC(=O)C(C)CC (stereo not given in full),Potency,[1],5.88 µM (active)
same,Potency,[2],inactive
same,Potency,[4],4.4 µM (active)
same,Potency,[3],inactive
same,Potency,[5],inactive
CC(=O)c1cc(C(=O)N[C@@H](C)Cn2ccc(-c3ccc(C#N)c(Cl)c3)n2)[nH]n1,activation,[1],18.3%
same,Potency,[2],inactive
same,Potency,[3],inactive
COc1cc(O)cc(C)c1C(=O)O[C@H]1[C@@H](OC(C)=O)[C@H](n2ccc(=O)[nH]c2=O)O[C@@H]1CO,activation,[1],-32.8%
same,Potency,[2],inactive
same,Potency,[3],inactive
C[C@H](CN1CCCC1)C(=O)c1ccc(C(F)(F)F)cc1,activation,[1],21%
same,Potency,[2],inactive
same,Potency,[3],inactive
COc1cc(O)cc2c1C(=O)OC(C)CCCCCCC2 (stereo not given),activation,[1],1.79%
same,Potency,[2],inactive
same,Potency,[4],inactive
same,Potency,[3],inactive
O=C(/C=C/c1ccc(O)cc1)OCC1=CC2OC(=O)C3=CO[C@@H](O[C@@H]4O[C@H](CO)[C@@H](O)[C@H](O)[C@H]4O)[C@H]1[C@@H]32 (stereo not given in full),activation,[1],0%
same,Potency,[2],inactive
same,Potency,[3],inactive
COC(=O)CC(O)CC(O)/C=C/c1c(C)ccc2c1C(OC(C)=O)CC(C)C2 (stereo not given),activation,[1],-0.763%
same,Potency,[2],inactive
same,Potency,[3],inactive
CNC12CC3C[C@@](C)(C1)C[C@](C)(C3)C2,activation,[1],-6.33%
same,Potency,[2],inactive
same,Potency,[3],inactive
C=C1CCCC2(C)CC3(OC)OC(=O)C(C)=C3CC12 (stereo not given),activation,[1],16.1%
same,Potency,[2],inactive
same,Potency,[3],inactive
C[C@@H]1O[C@@H](O[C@H]2[C@H](O[C@H]3[C@H](O[C@H]4CC[C@@]5(C)C(CC[C@]6(C)C5CC=C5[C@@H]7CC(C)(C)C[C@@H](O)[C@]7(C)CC[C@]56C)C4(C)C)O[C@H](C(=O)O)[C@@H](O)[C@@H]3O)O[C@H](C(=O)O)[C@H](O)[C@@H]2O)[C@H](O)[C@H](O)[C@H]1O (stereo not given in full),activation,[1],-16.8%
same,Potency,[2],inactive
same,Potency,[3],inactive
COC(=O)CCSCc1ccc(-c2onc(C)c2NC(=O)OC(C)c2ccccc2Cl)cc1 (stereo not given),activation,[1],-5.25%
same,Potency,[2],inactive
same,Potency,[3],inactive
C=CC(C)(CC/C=C(\C)C(=O)OC[C@H]1O[C@@H](OC(C)(C=C)CC/C=C(\C)C(=O)O[C@H]2[C@H](O)[C@@H](O)[C@H](OC(C)(C=C)CC/C=C(\C)C(=O)O)O[C@@H]2CO)[C@H](O)[C@@H](O)[C@@H]1O)O[C@@H]1O[C@H](CO)[C@@H](O)[C@H](O)[C@H]1O (stereo not given in full),activation,[1],-9.16%
same,Potency,[2],inactive
same,Potency,[3],inactive
C=C(C)C1CC(O)C(C)C12CC(O)C1(C)OC1C2O (stereo not given),activation,[1],19.1%
same,Potency,[2],inactive
same,Potency,[3],inactive
CC1CCC2C(C)(C)CC(C)(CO)C2(O)C1C(=O)O (stereo not given),activation,[1],15.3%
same,Potency,[2],inactive
same,Potency,[3],inactive
CC(=O)c1c(C)cc(O[C@@H]2O[C@H](CO)[C@@H](O)[C@H](O)[C@H]2O)cc1O,activation,[1],-9.92%
same,Potency,[2],inactive
same,Potency,[3],inactive
CC(=O)N1CCN(C(=O)Cc2ccc(Nc3ncc(F)c(Nc4ccc(C(=O)Nc5ccccc5Cl)cc4)n3)cc2)CC1,Potency,[1],13.5 µM (active)
same,Potency,[2],inactive
same,Potency,[3],inactive
C1CCN2CC3C[C@@H](CN4CCCC[C@@H]34)[C@H]2C1,activation,[1],-23.2%
same,Potency,[2],inactive
same,Potency,[3],inactive
O=C(/C=C/c1ccc(O)cc1)OC[C@H]1O[C@H](O[C@@]2(CO)O[C@@H](CO)[C@H](O)[C@H]2O)[C@H](O)[C@@H](O)[C@@H]1O,activation,[1],6.25%
same,Potency,[2],inactive
same,Potency,[3],inactive
COc1cc(CCCO)ccc1O[C@@H]1O[C@H](CO)[C@@H](O)[C@H](O)[C@H]1O,activation,[1],-16.1%
same,Potency,[2],inactive
same,Potency,[3],inactive
C=C1CC/C=C(/CO)C(=O)C[C@@H]2[C@@H]1C[C@@]2(C)COC(C)=O,activation,[1],11.5%
same,Potency,[2],inactive
same,Potency,[3],inactive
C/C1=C/CCC2=CC(OC2=O)C(C)(C)/C=C/C1=O (stereo not given),Potency,[1],4.26 µM (active)
same,Potency,[2],inactive
same,Potency,[3],inactive
OC[C@H]1O[C@@H](n2cnc3c(NCc4ccc(O)cc4)ncnc32)[C@H](O)[C@@H]1O,activation,[1],13.7%
same,Potency,[2],inactive
same,Potency,[3],inactive
COc1cc2ncnc(Nc3ccc(F)c(Cl)c3)c2cc1O,activation,[1],25.7%
same,Potency,[2],inactive
same,Potency,[3],inactive
C[C@]12CCC(=O)C=C1[C@@H](O)C[C@@H]1[C@@H]2[C@@H](O)C[C@@]2(C)[C@H]1CC[C@]2(O)C(=O)CO,activation,[1],16.3%
same,Potency,[2],inactive
same,Potency,[3],inactive
C=C1CC[C@@]2(OC1)O[C@H]1CC3[C@@H]4CC=C5C[C@H](O[C@H]6OC[C@@H](O)C(O)[C@@H]6O[C@@H]6O[C@@H](C)[C@H](O)[C@@H](O[C@@H]7O[C@H](CO)[C@@H](O)[C@H](O)[C@H]7O)[C@H]6O)C[C@@H](O)[C@]5(C)C4CC[C@]3(C)[C@H]1[C@@H]2C (stereo not given in full),activation,[1],-6.25%
same,Potency,[2],inactive
same,Potency,[3],inactive
COc1cc2ncnc(Nc3cccc(I)c3)c2cc1OC,Potency,[1],12 µM (active)
same,Potency,[2],inactive
same,Potency,[3],inactive
Nc1nc2c(s1)CCN(Cc1ccc(Cl)cc1)CC2,activation,[1],19.1%
same,Potency,[2],inactive
same,Potency,[3],inactive
O=C(CCCN1CCN(c2ccc(F)cc2)CC1)NC1c2ccccc2CSc2ccccc21 (stereo not given),activation,[1],-15%
same,Potency,[2],inactive
same,Potency,[3],inactive
NCCCNc1ccc(Nc2nccc(Nc3cc(C4CC4)[nH]n3)n2)cc1,Potency,[1],1.51 µM (active)
same,Potency,[2],inactive
same,Potency,[3],inactive
C[C@@H]1O[C@@H](O[C@H]2[C@H](OC(=O)[C@]34CCC(C)(C)C[C@H]3C3=CCC5[C@@]6(C)C[C@H](O)[C@H](O[C@@H]7O[C@H](CO)[C@@H](O)[C@H](O)[C@H]7O)[C@@](C)(CO)C6[C@H](O)C[C@@]5(C)[C@]3(C)CC4)OC[C@H](O)[C@@H]2O)[C@H](O)[C@H](O)[C@H]1O[C@@H]1OC[C@@H](O)[C@H](O[C@@H]2OC[C@](O)(CO)[C@H]2O)[C@H]1O (stereo not given in full),activation,[1],5.36%
same,"activity change, negative = inhibition",[2],8.31% [at 11.2 µM]
same,"activity change, negative = inhibition",[3],7.08% [at 11.2 µM]
Cc1cc2nc(NCCCO)n(CC(=O)c3cc(C(C)(C)C)c(O)c(C(C)(C)C)c3)c2cc1C,activation,[1],5%
same,Potency,[2],inactive
same,Potency,[3],inactive
O=C(Nc1ccc(N2C(=O)[C@@H]3[C@H](C2=O)[C@@H]2C=C[C@H]3C2)c(Cl)c1)c1ccccn1,activation,[1],-11.7%
same,Potency,[2],inactive
same,Potency,[3],inactive
COc1cc2c(cc1OC)CC(=O)N(CCCNC[C@H]1Cc3cc(OC)c(OC)cc31)CC2,activation,[1],-11.7%
same,Potency,[2],inactive
same,Potency,[3],inactive
CC(=O)OC(C)(C)/C=C/C(=O)C(C)(O)C1C(O)CC2(C)C3CC=C(C(C)(C)C(=O)O)C(CC(=O)O)C3(C)C(=O)CC12C (stereo not given),activation,[1],-3.82%
same,Potency,[2],inactive
same,Potency,[3],inactive
